MARV entry inh: Marburg virus entry inhibition; Marburg virus pseudotyped entry inhibition, cell reporter; Potency, µM (highest dose often 37.8 µM), for the others: at the highest dose activity change, negative = inhibition, most hits filed as inhibitors; 300,000 tested, 1.8% active; AID 540276; calls by dose curve; tested in HEK293 cells; further: potency means the concentration at half of the fitted maximal effect; on the % scale 0 is the no-effect control and ±100 the full control effect
LASV entry inh: inhibitors of Lassa virus binding or cell entry | 300,000 tested, 1.2% active | Lassa virus pseudotype entry inhibition, cell reporter | Potency, µM (highest dose often 37.9 µM), without a hit: at the highest dose activity change, negative = inhibition, actives largely listed as inhibitors; calls by dose curve; tested in HEK293 cells; further: potency means the concentration at half of the fitted maximal effect; on the % scale 0 is the no-effect control and ±100 the full control effect; nearly all actives have a fitted effect of over 50% in size
Shiga inhibitor: blocks Shiga toxin action in Vero cells; Vero cells, Shiga toxin protein synthesis inhibition reporter; inhibition, % at 38.7 µM; 290,000 tested, 9.2% active; AID 2315; in the data active means inhibition mostly above about 28%, no sharp cut-off; inactive means mostly below about 43%; further: 0% is about no effect
AMA1-RON2 inh: disrupts binding of P. falciparum AMA1 to RON2; Potency, µM (series often up to 58.2 µM), inactives show at the top dose activity change, negative = inhibition, actives largely listed as inhibitors; 360,000 tested, 0.2% active; AlphaScreen AMA1-biotinylated RON2 peptide binding; active means well fitted inhibition curve with a large enough effect; inconclusive means small, poorly fitted or top-dose-only effect; inactive means no such curve, though single readings can be large or run the other way;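 further: potency means the concentration at half of the fitted maximal effect; 0% = vehicle wells and -100% = peptide control; nearly all actives have a fitted effect of over 45% in size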
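AMA1 (3D7) with his tag at 25 nM final met compounds first, then biotinylated RON2 peptide at 25 nM; detection used donor plus acceptor beads, 10 µg/mL apiece, read by AlphaScreen after 30 min at room temperature.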
Cycloheximide cs: affects cycloheximide protein synthesis inhibition readout, counter-screen; 300,000 tested, 12% active; cell reporter, cycloheximide protein synthesis inhibition counterscreen; max response, %; AID 2314; in the data active means max response mostly above about 13%, no sharp cut-off; inactive means mostly below about 14%; further: read at 38.3 µM for the half of the compounds with a filed dose; 0% is about no effect
* hit, by the source's call; ? = inconclusive; . = no result shown; [ ] = another dose, or the depositor's remark. Shown is part of a subset that was picked to be rich in hits.

SMILES | MARV entry inh | LASV entry inh | Shiga inhibitor | AMA1-RON2 inh | Cycloheximide cs
O=C(NNC(=O)c1ccccc1F)c1cccc(Cl)c1 | ? | -3.6% | 80.4* | 1.8% | 21.7*
COc1ccc(CCCc2nnc(SCC(=O)Nc3cccc(F)c3C)o2)cc1 | 13.5%[46.1 µM] | 10.1%[46.1 µM] | . | . | .
COc1ccc(NC(=O)c2ccc3c(c2)OCO3)cc1[N+](=O)[O-] | -5.0%[46.1 µM] | 18.3% | 59.5* | -9.2% | 31.2*
CSc1cccc(NC(=O)CC(c2ccc(F)cc2)N2Cc3ccccc3C2=O)c1 (stereo not drawn) | . | -7.3%[46.1 µM] | . | . | .
CN(CCOc1ccc(Cl)cc1)C(=O)c1cccc(S(=O)(=O)N2CCN(c3ccc(F)cc3)CC2)c1 | 7.08µM* | ? | . | -4.6% | .
Cn1cnnc1SCC(=O)Nc1ccccc1 | . | . | 0.9 | 7.5% | 2.1
Cc1ccc(OCCC(=O)Nc2ccc3c(c2)OCO3)cc1 | . | . | . | 19.8% | .
COc1cc(OC)c(N(C)S(=O)(=O)c2cccc(C(=O)OCC(=O)NCc3ccco3)c2)cc1Cl | -13.5%[46.1 µM] | -29.5% | -11.7 | -3.7% | 21.4*
CCCOC(=O)Nc1cccc(C(C)=O)c1 | 18.3% | -8.4% | 4.6 | 5.6% | 12.0
CCOC(=O)c1oc2ccc(CNC(C)(C)C)c(Cl)c2c1C | ? | -19.1% | 27.3* | -10.3% | 16.0*
CC(C)(C)c1ccc(C(=O)Nc2ccccc2Cl)cc1 | . | . | 49.8* | 23.6% | 19.1
Cc1ccc(C)n1-c1nn(S(=O)(=O)c2cccc3cccnc23)c2cccc(F)c12 | ? | -16.8% | 27.5 | ? | 9.6
CCn1c(C)cc(C(=O)COC(=O)c2cccnc2SC)c1C | -11.8% | ? | . | ? | .
Cn1c(SCc2ccccn2)nnc1-c1ccncc1 | 15.7% | 0.3% | 2.4 | -3.8% | 30.1
CCN(Cc1ccccc1)Cc1ccc(OCc2ccccc2)c(OC)c1 | . | . | -2.9 | 0.0% | -3.6
Cn1c(/C(C#N)=C/C2CC=CCC2)nc2ccccc21 (stereo not drawn) | -28.5% | -21.6% | -7.0 | -3.4% | 8.8
COC(=O)c1cnc(SC)nc1C | 23.0% | 3.4% | -0.2 | 2.82µM* | -0.8
Cc1ccc(S(=O)(=O)N2[C@@H](c3cccc(Cl)c3)C(C(=O)OC(C)(C)C)=CC[C@H]2c2cccc(Cl)c2)cc1 | . | . | . | 7.4% | .
O=C(Nc1ccccc1)N(Cc1cccs1)c1ccc(F)cc1 | ? | -10.2%[46.1 µM] | . | . | .
COc1cccc(/C=C(\C#N)c2nc3ccc(C)cc3[nH]2)c1 | -10.6%[46.1 µM] | -24.5%[46.1 µM] | . | . | .
Cc1cn(C2CC3OCC(NC(=O)C(NC(=O)OC(C)(C)C)C(C)OCc4ccccc4)C3O2)c(=O)[nH]c1=O (stereo not drawn) | . | . | -3.3 | . | -1.8
Cc1nnc(NC(=O)c2sc3nc(-c4cccs4)cc(C(F)(F)F)c3c2N)s1 | ? | -20.8% | 57.4* | 46.5% | 41.5*
O=S(=O)(Nc1ccc(-c2ccc(N3CCCCC3)nn2)cc1)c1ccc(OC(F)(F)F)cc1 | . | 7.1%[46.1 µM] | . | . | .
CN(C)/C=C/C(=O)/C=C/c1ccc(Cl)cc1Cl | ? | 3.9% | 102.2* | 1.9% | 34.1*
CC(=O)c1cc2c(cc1N/C(=N/S(=O)(=O)c1ccc(F)cc1)c1ccccc1)OCO2 | . | 19.7%[46.1 µM] | . | . | .
SMILES | MARV entry inh | LASV entry inh | Shiga inhibitor | AMA1-RON2 inh | Cycloheximide cs
Cc1cc(C)cc(NC2=CC(=O)CC(c3ccco3)C2)c1 (stereo not drawn) | -3.7% | ? | 42.7 | -10.2% | -6.0
COc1cccc(/C=N/Nc2nnc3c(n2)[nH]c2ccccc23)c1OC | ? | ? | 50.2* | 16.9% | 35.7*
COc1cccc(CNc2ccc3c(c2)nc(C)n3C)c1OC | . | . | 61.0* | -2.1% | 33.4*
c1ccc2c(Nc3nnc(-c4ccncc4)s3)cccc2c1 | -2.7% | 14.6% | 33.5* | -2.2% | 48.0*
CC(C)c1onc(C(=O)NCc2ccc(F)cc2)c1[N+](=O)[O-] | -26.7% | -7.5% | -5.4 | 7.1% | -3.2
CCOC(=O)CN1C=C(c2ccc3ccccc3n2)C(C[N+](=O)[O-])c2ccccc21 (stereo not drawn) | 2.0% | 9.4% | 22.4 | 2.6% | 11.1*
CSc1ccccc1C(=O)Nc1nc2ccccc2c(=O)[nH]1 | ? | ? | 80.4* | 7.2% | 32.4*
O=C(c1ccc(OCCCc2cnc[nH]2)cc1)C1CC1 | ? | ? | 80.1* | . | 34.5*
CC1(C(=O)Nc2ccc3c(c2)OCO3)CCN1C(=O)CCc1cccs1 (stereo not drawn) | . | . | . | -5.0% | .
C=CCC(CC(O)COCCC)C(=O)NNC(=S)Nc1ccccc1 (stereo not drawn) | ? | 29.2%[46.1 µM] | 70.9* | 76.8% | 35.8*
COc1cc(=O)n(C)c2c(OCC3OC(C)(C)OC3(C)C)cccc12 (stereo not drawn) | . | . | 35.3 | 0.0% | 9.7*

High-throughput results deposited in PubChem BioAssay by National Center for Advancing Translational Sciences (NCATS).
